According to PubChem BioAssay (NCATS):
Values joined by “and” are separate entries in the source; they are usually repeats but may differ in a detail not shown here. Equal entries are not always repeated. Records with an inconclusive call do not appear. A call without a number means that no potency is given here. Active and inactive are the calls of the source. Unless noted, calls come from the whole dose curve.

Columns and labels:
[1] = Primary qHTS for inhibitors of SARS-S pseudo-typed particle cell entry (AID 1479145); settings: outcome: dose series up to 57.1 µM unless noted; note: nearly all actives have a fitted effect of over 45% in size
[2] = Primary qHTS for Huh7 cytotoxicity: counterscreen for inhibitors of MERS-S pseudotyped particle cell entry (AID 1479147); settings: outcome: dose series up to 57.1 µM unless noted
[3] = Primary qHTS for inhibitors of MERS-S pseudo-typed particle cell entry (AID 1479149); settings: outcome: dose series up to 57.1 µM unless noted; note: nearly all actives have a fitted effect of over 60% in size
[4] = Primary qHTS for Vero E6 cytotoxicity: counterscreen for inhibitors of SARS-S pseudo-typed particle cell entry (AID 1479150); settings: outcome: dose series up to 57.1 µM unless noted
[5] = Cytotoxicity counterscreen for inhibitors of SARS-CoV-2 cell entry (AID 1645845); settings: outcome: dose series up to 57.1 µM unless noted; note: nearly all actives have a fitted effect of over 50% in size
Outline: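 Counterscreen run in the same HEK293-ACE2 line as the pseudotyped-particle entry assay, without particles. Viability after 48 h at 37 C was read as ATP luminescence, scaled between cell-containing and cell-free wells.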

[6] = Primary qHTS to identify inhibitors of SARS-CoV-2 cell entry (AID 1645846); settings: SARS-CoV-2 pseudovirus cell entry assay, luminescence; activity change, negative = inhibition: at 57.1 µM (top of the series) unless noted; note: nearly all actives have a fitted effect of over 45% in size
Outline: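 Entry measured by luciferase signal 48 h after adding SARS-CoV-2-S pseudotyped MLV particles to HEK293-ACE2 cells preincubated 1 h with compounds. Normalisation: bald particles and spike particles.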

[7] = molecular target: Glutathione peroxidase 1 (Homo sapiens) (UniProt P07203); test: Primary qHTS Assay for Inhibitors of Recombinant Selenoprotein Glutathione Peroxidase 1 (GPX1) (AID 1845191; active = well fitted inhibition curve with a large enough effect; note: nearly all actives have a fitted effect of over 65% in size; note: potency is the fitted concentration of half-maximal effect)
Glutathione peroxidase 1 (Homo sapiens), sequence (P07203 whole entry, looked up): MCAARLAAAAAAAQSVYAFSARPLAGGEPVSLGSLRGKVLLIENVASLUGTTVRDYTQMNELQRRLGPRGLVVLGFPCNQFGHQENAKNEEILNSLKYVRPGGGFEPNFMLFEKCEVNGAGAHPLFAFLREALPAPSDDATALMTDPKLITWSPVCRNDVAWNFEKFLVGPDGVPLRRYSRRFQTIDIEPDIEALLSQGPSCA
Outline: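 GR-coupled readout: NADPH consumption tracked by fluorescence, ex 340/em 450 nm, at t=0 and after 15 min at RT. Final mix 10 nM GPX1, 1 mM GSH, 0.5 mM CHP, 0.5 mM NADPH, 100 nM GR, 0.01% BSA, following 30 min enzyme–compound preincubation.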

[8] = molecular target: Phospholipid hydroperoxide glutathione peroxidase GPX4 (Homo sapiens) (UniProt P36969); test: Primary qHTS Assay for Inhibitors of Recombinant Selenoprotein Glutathione Peroxidase 4 (GPX4) (AID 1845192; active = well fitted inhibition curve with a large enough effect; note: nearly all actives have a fitted effect of over 65% in size; note: potency is the fitted concentration of half-maximal effect)
Phospholipid hydroperoxide glutathione peroxidase GPX4 (Homo sapiens), sequence (P36969 whole entry, looked up): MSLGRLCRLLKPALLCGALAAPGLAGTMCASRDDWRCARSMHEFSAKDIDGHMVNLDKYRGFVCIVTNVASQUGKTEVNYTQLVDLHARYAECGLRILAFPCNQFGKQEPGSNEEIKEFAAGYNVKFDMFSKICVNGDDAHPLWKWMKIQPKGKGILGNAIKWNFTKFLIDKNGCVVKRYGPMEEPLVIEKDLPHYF
Outline: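 Steps: GPX4 plus compound, 30 min RT; add GR/GSH/NADPH master mix; start with cumene hydroperoxide; read 340/450 nm fluorescence at 0 and 15 min. Finals were 200 nM GPX4, 1 mM GSH, 0.5 mM CHP, 0.5 mM NADPH, 100 nM GR.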

| SMILES | Potency [1] | Potency [2] | Potency [3] | Potency [4] | Potency [5] | activity change, negative = inhibition [6] | Potency [7] | Potency [8] | Potency [6] | activity change, negative = inhibition [1] | activity change, negative = cytotoxicity [2] | outcome [3] | activity change, negative = cytotoxicity [4] |
| --- | --- | --- | --- | --- | --- | --- | --- | --- | --- | --- | --- | --- | --- |
| CCC[C@@H]1CC(=O)N([C@@H](CC)C(N)=O)C1 | inactive | inactive | inactive | inactive | inactive | -22.5% | inactive | inactive |  |  |  |  |  |
| CNC(C)CC1CCCC1 (stereo not drawn) | inactive | inactive | inactive | inactive | inactive |  | inactive | inactive | inactive |  |  |  |  |
| C[C@@H]1C[C@H]2[C@@H]3C[C@H](F)C4=CC(=O)C=C[C@]4(C)[C@@]3(F)[C@@H](O)C[C@]2(C)[C@@]1(O)C(=O)COC(=O)C(C)(C)C | inactive | inactive | inactive | inactive | inactive |  |  |  | inactive |  |  |  |  |
| CCC(=O)OCC(=O)[C@]1(OC(=O)CC)[C@H](C)C[C@H]2[C@H]3[C@H]([C@@H](O)C[C@@]21C)[C@@]1(C)C=CC(=O)C=C1C[C@H]3Cl | inactive | inactive | inactive | inactive | inactive | -6.25% |  |  |  |  |  |  |  |
| C=CC[N+]1([C@H]2C[C@H]3[C@@H]4CC[C@H]5C[C@H](O)[C@@H](N6CCOCC6)C[C@]5(C)[C@H]4CC[C@]3(C)[C@H]2OC(C)=O)CCCC1 | inactive | inactive | inactive | inactive | inactive | -19.7% and -28.9% |  |  |  |  |  |  |  |
| CN[C@@H]1[C@H](O[C@H]2[C@H](O[C@@H]3[C@@H](O)[C@H](O)[C@@H](N=C(N)N)[C@H](O)[C@H]3N=C(N)N)O[C@@H](C)[C@]2(O)C=O)O[C@@H](CO)[C@H](O)[C@H]1O |  |  |  |  | inactive | -18.7% [at 11.3 µM] |  |  | inactive | -20.2% [at 11.4 µM] (inactive) | -3.3% [at 11.4 µM] (inactive) | inactive [at 11.4 µM] | -2.76% [at 11.4 µM] (inactive) |
| CC(OC(=O)OC1CCCCC1)OC(=O)C1=C(CSc2nnnn2CCN(C)C)CS[C@@H]2[C@H](NC(=O)Cc3csc(N)n3)C(=O)N12 (stereo partly drawn) | inactive | inactive | inactive | inactive | inactive | -37% |  |  |  |  |  |  |  |
| O=c1ccc2cc(O[C@@H]3O[C@H](CO)[C@H](O)[C@H](O)[C@H]3O)c(O)cc2o1 | inactive | inactive | inactive | inactive | inactive |  | 16.1 µM (active) | 25.5 µM (active) | inactive |  |  |  |  |
| C[C@H]1[C@H](O)[C@@H](C)/C=C/C=C/CC/C=C/C=C/C=C/C=C/C(OC2O[C@H](C)[C@@H](O)[C@H](N)[C@@H]2O)CC2O[C@](O)(CC(O)C(O)CCC(O)CC(O)CC(O)CC(=O)O[C@H]1C)CC(O)C2C(=O)O (stereo partly drawn) | inactive | inactive | inactive | inactive | inactive | -22.7% | inactive |  |  |  |  |  |  |
| CCN(C)C(C)C(O)c1ccccc1 (stereo not drawn) | inactive | inactive | inactive | inactive | inactive | -6% | inactive | inactive |  |  |  |  |  |
| O=C(O[C@H]1C[N+]2(CCCOc3ccccc3)CCC1CC2)C(O)(c1cccs1)c1cccs1 | inactive | inactive | inactive | inactive | inactive | -28.6% |  |  |  |  |  |  |  |
| NCCCC[C@H](NC(=O)[C@@H]1CCCN1C(=O)[C@@H]1CSSC[C@H](N)C(=O)N[C@@H](Cc2ccccc2)C(=O)N[C@@H](Cc2ccccc2)C(=O)N[C@@H](CCC(N)=O)C(=O)N[C@@H](CC(N)=O)C(=O)N1)C(=O)NCC(N)=O | inactive | inactive | inactive | inactive | inactive | -27.3% |  |  |  |  |  |  |  |
| Cc1cc2nc3c(=O)[nH]c(=O)nc-3n(C[C@H](O)[C@H](O)[C@H](O)COP(=O)(O)OP(=O)(O)OC[C@H]3O[C@@H](n4cnc5c(N)ncnc54)[C@H](O)[C@H]3O)c2cc1C | inactive | inactive | inactive | inactive | inactive | -9.08% [at 27.1 µM] |  |  |  |  |  |  |  |
| CC(=O)Nc1c(I)c(C(=O)O)c(I)c(N(C)C(C)=O)c1I | inactive | inactive | inactive | inactive | inactive | -20.3% |  |  |  |  |  |  |  |
| C1CNCCN1 | inactive | inactive | inactive | inactive | inactive | 2.96% [at 114 µM] |  |  |  |  |  |  |  |
| CC(C)C[C@H](NC(=O)[C@@H](COC(C)(C)C)NC(=O)[C@H](Cc1ccc(O)cc1)NC(=O)[C@H](CO)NC(=O)[C@H](Cc1c[nH]c2ccccc12)NC(=O)[C@H](Cc1cnc[nH]1)NC(=O)[C@@H]1CCC(=O)N1)C(=O)N[C@@H](CCCN=C(N)N)C(=O)N1CCC[C@H]1C(=O)NNC(N)=O | inactive | inactive | inactive | inactive | inactive | -11.8% [at 27.1 µM] |  |  |  |  |  |  |  |
| C[C@]12CCC(=O)C=C1CC[C@@H]1[C@@H]2[C@@H](O)C[C@@]2(C)[C@H]1CC[C@]2(O)C(=O)COP(=O)(O)O | inactive | inactive | inactive | inactive | inactive | 2.63% [at 27.1 µM] |  |  |  |  |  |  |  |
| CCCCCCCCCCCC(=O)OCN1C(=O)CCc2ccc(OCCCCN3CCN(c4cccc(Cl)c4Cl)CC3)cc21 | inactive | inactive | inactive | inactive | inactive | -17.3% [at 19 µM] |  |  |  |  |  |  |  |
| O=C(OC1C(OC(=O)c2cccnc2)C(OC(=O)c2cccnc2)C(OC(=O)c2cccnc2)C(OC(=O)c2cccnc2)C1OC(=O)c1cccnc1)c1cccnc1 (stereo not drawn) | inactive | inactive | inactive | inactive | inactive | -19.4% [at 19 µM] |  |  |  |  |  |  |  |
| CC(=O)[C@@]1(O)CC[C@H]2[C@@H]3CCC4=CC(=O)CC[C@@H]4[C@H]3CC[C@@]21C | inactive | inactive | inactive | inactive | inactive | -22.5% | inactive | inactive |  |  |  |  |  |
| CO[C@@H]1[C@@H](O[C@@H]2O[C@H](C)[C@@H](O[C@H]3C[C@@](C)(O)[C@H](O)[C@H](C)O3)[C@H](N(C)C)[C@H]2O)[C@@H](CC=O)C[C@@H](C)[C@@H](O[C@H]2CC[C@H](N(C)C)[C@@H](C)O2)/C=C/C=C/C[C@H](C)OC(=O)C[C@H]1O | inactive | inactive | inactive | inactive | inactive | -34.9% |  |  |  |  |  |  |  |
